# Assay results: the supplement of paper PMC8387472
# Tests used:
# Assay in all cases: fraction of 1-bp insertions among edited reads; higher = more 1-bp insertion outcomes
# Settings in all cases: mESC; 2uM; 72 h treatment, harvest day 5
# [1] = compound: CCn1c(=O)c(-c2ccc(Cl)cc2Cl)cc2cnc(Nc3ccc(N4CCNCC4)c(F)c3)nc21
# [2] = compound: CNc1ccc([N+](=O)[O-])c(Nc2ccc3[nH]ncc3c2)n1
# Rifapentine = compound: CO[C@H]1/C=C/O[C@@]2(C)Oc3c(C)c(O)c4c(O)c(c(/C=N/N5CCN(C6CCCC6)CC5)c(O)c4c3C2=O)NC(=O)/C(C)=C\C=C\[C@H](C)[C@H](O)[C@@H](C)[C@@H](O)[C@@H](C)[C@H](OC(C)=O)[C@@H]1C [Rifapentine]
# [3] = compound: COc1ccccc1-c1cc(Nc2cccc(CS(N)(=O)=O)c2)ncn1
# [4] = compound: C[C@@H]1CN(CC(=O)Nc2ccc3c(c2)Cc2cccc(-c4cc(=O)cc(N5CCOCC5)o4)c2S3)C[C@H](C)O1
# [5] = compound: Cc1cc(C)nc(SCC(=O)Nc2ncc(Cc3cccc4ccccc34)s2)n1
# [6] = compound: Cc1ccc(C(=O)NCCCCCC(=O)Nc2ccccc2N)cc1
# [7] = compound: Cc1cccc(CC(=O)N2CCc3c2ccc(-c2cn(C)c4ncnc(N)c24)c3F)n1
# [8] = compound: NC(=O)c1ccc2nc(-c3ccc(Oc4ccc(Cl)cc4)cc3)[nH]c2c1 [Chk 2 inhibitor II (BML-277)]
# Tucidinostat (Chidamide) = compound: Nc1cc(F)ccc1NC(=O)c1ccc(CNC(=O)/C=C/c2cccnc2)cc1 [Tucidinostat (Chidamide)]
# Pemetrexed = compound: Nc1nc2[nH]cc(CCc3ccc(C(=O)N[C@@H](CCC(=O)O)C(=O)O)cc3)c2c(=O)[nH]1 [Pemetrexed]
# [9] = compound: Nc1ncnc2c1c(-c1cnc3[nH]ccc3c1)nn2C1CCCC1
# [10] = compound: O=C(c1cccc(Cl)c1F)N1CCN(Cc2cccc(Nc3nccs3)n2)CC1
# Kenpaullone = compound: O=C1Cc2c([nH]c3ccc(Br)cc23)-c2ccccc2N1 [Kenpaullone]
# Genistein = compound: O=c1c(-c2ccc(O)cc2)coc2cc(O)cc(O)c12 [Genistein]
# [11] = compound: O=c1cc(N2CCOCC2)oc2c(-c3ccc4c(c3)OCCO4)csc12
# Mercaptopurine (6-MP) = compound: S=c1[nH]cnc2nc[nH]c12 [Mercaptopurine (6-MP)]
# [12] = compound: S=c1nc[nH]c2nc[nH]c12 [6-Mercaptopurine (6-MP) Monohydrate]
Target,fraction of 1-bp insertions among edited reads [1],fraction of 1-bp insertions among edited reads [2],fraction of 1-bp insertions among edited reads (Rifapentine),fraction of 1-bp insertions among edited reads [3],fraction of 1-bp insertions among edited reads [4],fraction of 1-bp insertions among edited reads [5],fraction of 1-bp insertions among edited reads [6],fraction of 1-bp insertions among edited reads [7],fraction of 1-bp insertions among edited reads [8],fraction of 1-bp insertions among edited reads (Tucidinostat (Chidamide)),fraction of 1-bp insertions among edited reads (Pemetrexed),fraction of 1-bp insertions among edited reads [9],fraction of 1-bp insertions among edited reads [10],fraction of 1-bp insertions among edited reads (Kenpaullone),fraction of 1-bp insertions among edited reads (Genistein),fraction of 1-bp insertions among edited reads [11],fraction of 1-bp insertions among edited reads (Mercaptopurine (6-MP)),fraction of 1-bp insertions among edited reads [12]
"47.0 (DMSO control at this site: 1-bp insertion 0.095, MH deletion 0.585, edited 0.118) GAGTGGTCCCGAGCCAGGAACTGTGTGTGTTGCAGGGGGGCAGTAACTCCCCAACTCCCTC",0.0775,0.106,0.102,0.0993,0.269,0.0938,0.12,0.0914,0.0791,0.14,0.0508,0.158,0.144,0.101,0.0861,0.108,0.101,0.142
"19.0 (DMSO control at this site: 1-bp insertion 0.121, MH deletion 0.101, edited 0.057) TCTGCAGGGGTCGGAACCCGGGGGCTAGGGCTATCCCGGGGGCTAGGGCTATTAGCGAACC",0.131,0.0931,0.103,0.0834,0.27,0.0666,0.123,0.087,0.0625,0.116,0.0345,0.138,0.109,0.0939,0.0748,0.0634,0.0615,0.104
"2.0 (DMSO control at this site: 1-bp insertion 0.364, MH deletion 0.356, edited 0.125) GGTGCCCCCGAGACCTACGCGAACCGAAATCGATGTCCGGTGCGCAAGCAGGGCTGGCGTC",0.368,0.43,0.334,0.457,0.745,0.397,0.451,0.471,0.378,0.433,0.327,0.539,0.498,0.478,0.309,0.331,0.452,0.434
"1.0 (DMSO control at this site: 1-bp insertion 0.521, MH deletion 0.323, edited 0.141) GTGTCACAGTGCACGAGTGACGGGATAATGTGCTGACAGGTAATTGATAGGCTTCCAACTT",0.545,0.665,0.573,0.628,0.8,0.594,0.577,0.588,0.594,0.605,0.486,0.73,0.653,0.673,0.54,0.552,0.591,0.6
"44.0 (DMSO control at this site: 1-bp insertion 0.181, MH deletion 0.512, edited 0.123) ACACATACCTTCTTCGAGGCAGCCAGCATGATGAGACAGGTCTCCCACAAACACATCGTGT",0.198,0.251,0.174,0.233,0.418,0.192,0.2,0.282,0.166,0.238,0.127,0.293,0.235,0.235,0.173,0.169,0.24,0.188
"42.0 (DMSO control at this site: 1-bp insertion 0.145, MH deletion 0.655, edited 0.132) GGGCTAAACCTATGAGCACAGTAGAACTAAGGGTGGGTGGTGTAGCTAAAGAACTTGACCA",0.133,0.175,0.139,0.162,0.436,0.149,0.138,0.158,0.15,0.203,0.118,0.246,0.201,0.21,0.144,0.141,0.181,0.198
"29.0 (DMSO control at this site: 1-bp insertion 0.084, MH deletion 0.745, edited 0.133) TTGATGAACTTCCTCTTCTTCTCATGTCTCCGGTCTCCGGTAGGCCACGTGCATGGCCACT",0.0597,0.0921,0.0712,0.106,0.339,0.0918,0.0975,0.111,0.0639,0.122,0.0781,0.112,0.119,0.11,0.072,0.0694,0.105,0.115
"45.0 (DMSO control at this site: 1-bp insertion 0.017, MH deletion 0.666, edited 0.101) TTACACAGCATGAACTGCTAGGTGATGATGTCAGATTCGGTTTTACTAACTTCTCCAAAAA",0.0237,0.0246,0.0255,0.037,0.0735,0.0352,0.0235,0.0353,0.0266,0.0198,0.0325,0.0301,0.0412,0.0351,0.0293,0.0264,0.0287,0.0267
"31.0 (DMSO control at this site: 1-bp insertion 0.315, MH deletion 0.329, edited 0.026) ACCTCCACAGGCTGGGTGGCCCGGAGGCTGGGCGGCCCGGAGGCTGGGCTGGGCGAGTATC",0.115,0.185,0.232,0.192,,0.196,0.214,,,0.0994,0.0954,,0.127,0.173,0.102,0.138,0.178,0.208
8.0 GCATGCGTGTTTTGGGACAATGTAGTATACATTTGGGAGGCTCTCAGCTTTTCCCAATAAA,,,,,,0.418,,,,0.257,0.255,0.646,,0.441,,,,0.442
"43.0 (DMSO control at this site: 1-bp insertion 0.134, MH deletion 0.714, edited 0.104) AGTTTAACTTACTCCGGCCAAAAAAGAACTGCACCTCTGGAGCGGGTTAGTGGTGGTGGTA",0.0588,0.0932,0.0993,0.101,0.118,0.0918,0.0831,0.0629,0.1,0.0828,0.101,0.0907,0.0417,0.058,0.0866,0.0822,0.0946,0.122
"18.0 (DMSO control at this site: 1-bp insertion 0.114, MH deletion 0.789, edited 0.094) GCGCAAGTGCATAAGTTTTTCTTAAGGCGTGCCTTTAAGGCGTGCCTTTGTCGGTCCTGGA",0.0919,0.103,0.103,0.109,0.18,0.105,0.113,0.128,0.0891,0.0964,0.0804,0.12,0.114,0.134,0.0973,0.0588,0.137,0.13
"4.0 (DMSO control at this site: 1-bp insertion 0.146, MH deletion 0.523, edited 0.125) ACGCCTTAGTGCACGAGTGACGGGATAATGTGGTCTCAGGTAATTGATAGGCTTCCAACTT",0.102,0.165,0.101,0.15,0.416,0.132,0.145,0.167,0.102,0.171,0.121,0.237,0.18,0.171,0.126,0.137,0.161,0.153
15.0 GCGCCTCCAATGACCCAGTGGGATCCTACTCCATAATGGGATCCTGGGGATTCCTCGCTCC,,,0.167,,,0.185,0.19,,,0.158,,,,,0.0821,,,0.0929
"20.0 (DMSO control at this site: 1-bp insertion 0.349, MH deletion 0.138, edited 0.084) TACAGGTGTAGACTGGTTACGTGGCTGCGGAATTGACTGGTTACGTGGCTGCGGAATTTTG",0.317,0.438,0.293,0.345,0.47,0.3,0.315,0.355,0.233,0.348,0.22,0.456,0.453,0.429,0.278,0.203,0.376,0.22
"0.0 (DMSO control at this site: 1-bp insertion 0.463, MH deletion 0.339, edited 0.14) AGGATTACCGAGACCTACGCGAACCGAAATCGCTGTCCGGTGCGCAAGCAGGGCTGGCGTC",0.394,0.535,0.468,0.559,0.793,0.523,0.498,0.526,0.495,0.534,0.375,0.623,0.624,0.604,0.453,0.395,0.543,0.518
"38.0 (DMSO control at this site: 1-bp insertion 0.063, MH deletion 0.487, edited 0.17) GGGCTGGGTGCTAAAATGAGGAGCTCCAAGAAGACTGAGGTGAACCTGGAGGCCCCTGAGC",0.0578,0.0482,0.0681,0.0731,0.178,0.0549,0.0526,0.0567,0.0523,0.0633,0.0448,0.104,0.0891,0.102,0.0646,0.0742,0.0697,0.0502
"22.0 (DMSO control at this site: 1-bp insertion 0.573, MH deletion 0.229, edited 0.045) CTGATGGTTGAAGGATTTAGCCGGGGTCCTAGACGCCGGGGTCCTAGACGAAAGGGCCACG",0.614,0.667,0.644,0.619,0.778,0.573,0.653,0.725,0.508,0.53,0.447,,0.671,0.604,0.595,0.623,0.587,0.601
"30.0 (DMSO control at this site: 1-bp insertion 0.074, MH deletion 0.67, edited 0.142) GAGCTGGCATGAGTATTTGTGCCACATGGCTCCCACATGGCTCCACATGCAAGTTTGAAAC",0.0975,0.0866,0.0945,0.115,0.178,0.0785,0.0713,0.111,0.0722,0.1,0.0714,0.113,0.0986,0.0891,0.0719,0.0702,0.0954,0.0905
